Assay outcomes deposited in PubChem by National Center for Advancing Translational Sciences (NCATS).
Pf Dd2 growth: qHTS Primary assay for Inhibitors of Plasmodium falciparum Dd2 growth in vitro; P. falciparum Dd2 growth, SYBR Green, 72 h; Potency, µM (doses to about 28.9 µM), usual class: inhibitors; 120,000 tested, 4.3% active; active = well fitted inhibition curve with a large enough effect; also: nearly all actives have a fitted effect of over 65% in size
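Infected erythrocytes (Dd2, 0.3% parasitemia, 2.5% hematocrit final) are added to compound in RPMI-1640/Albumax II medium, grown 72 h at 37C in low oxygen, then lysed with saponin/Triton-X containing SYBR Green and read by fluorescence.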
A number is an active result; – = inactive. Many of the other results were omitted from the sample, so hits are more common in it than they were.

SMILES | Pf Dd2 growth
CC(C)CNC(=O)N1CC(c2noc(C3CCCN3CC3CC3)n2)C1 (configuration not stated) | –
Cc1ccc(C)c(N2CCN(C(=O)c3cnn(C(C)(C)C)c3C3CCN(C(=O)OC(C)(C)C)CC3)CC2)c1 | 8.9µM
O=C(Cc1c[nH]c2ncc(-c3ccccc3F)cc12)NCc1cccnc1 | –
CCOc1ccccc1NC(=O)Cn1c(=O)n(Cc2ccccc2)c(=O)c2c3c(sc21)CN(C(C)=O)CC3 | –
CC(=O)N1CC2(Cc3ccccc31)CN([S+](C)(=O)[O-])C2 | –
CN1CC(=O)N(C2CCCNC2)Cc2c(NCCCc3ccccc3)ncnc21 (configuration not stated) | –
CC(C)CCNC(=O)C1CCC(CNS(=O)(=O)c2cccc3nsnc23)CC1 (configuration not stated) | 3.2µM
CCN1C(=O)C2(CCN(S(=O)(=O)c3cccc(C)c3)CC2)c2ccccc21 | –
CC(C)NC(=O)N1CCN(C(=O)C2CCNCC2)[C@@H](C(=O)N[C@H](Cc2c[nH]c3ccccc23)C(N)=O)C1 | –
Cc1ccc(CNC(=O)N2CCC(CC(=O)NC3CC3)C2)cc1 (configuration not stated) | –
C[C@@H](NC(=O)Cc1ccccc1)c1onc(-c2cccnc2)c1C(=O)O | –
COc1cccc(-c2n[nH]c3c2CC(=O)N(CC2CCOCC2)C3)c1OC | –
CC(=O)NCC(c1ccc2c(c1)OCO2)N1CCN(c2ccccc2)CC1 (configuration not stated) | –
CC(=O)N1CC2(CCN(C3COC3)CC2)Cc2ccccc21 | –
CCCn1ncc(-c2nc(Cc3cccs3)nn2CC(=O)O)c1C | –
CC(=O)N1CCc2cc(Br)cc(S(=O)(=O)N3CCC(C(=O)Nc4ccc(C(C)C)cc4)CC3)c21 | 10µM
O=C1Nc2ccc(-c3ccccc3)cc2C(=O)N2CCN(C(=O)c3cccs3)C[C@H]12 | –
COc1ccc(CCNc2ncnc3c2c(-c2ccccc2)cn3-c2ccc(Cl)cc2)cc1OC | –
O=C(N[C@@H]1CCOC[C@H]1OCCO)c1ccc(CN2CCCCCC2)cc1 | –
O=C(Cc1ccccc1)Nc1sc2c(c1C(=O)Nc1ccccc1Cl)CCC2 | –
COc1ccccc1NC(=O)CSc1nc(-c2ccc(C(C)(C)C)cc2)c(C#N)c(=O)[nH]1 | 10µM
Cc1ccc(-c2nnc(Nc3ccc(O)cc3)c3ccccc23)cc1S(=O)(=O)N1CCOCC1 | 8.91µM
N#Cc1ccc(C(=O)NC2CCN(c3cc(-c4ccccc4)[nH]n3)CC2)cc1 | –
COc1ccc(-c2ccnc3nc(C4CC4)nn23)c(F)c1 | –
CCCNC(=O)C1COC2(CCN(C(=O)c3ccc(Cl)cc3)CC2)N1C(=O)c1cccc(OC)c1 (configuration not stated) | –
SMILES | Pf Dd2 growth
Cc1oc2c(c1C(=O)NC1CCCN(c3ncccn3)C1)C(=O)CCC2 (configuration not stated) | –
CCCOc1ccc(C2C(=O)N(C3CCCCC3)CC(=O)N2C2CCCCC2)cc1OC (configuration not stated) | –
O=C1CC(c2ccccc2)N(C(=O)C2CC2)CCCN(C(=O)c2ccc3ccccc3n2)CCN1 (configuration not stated) | –
Cc1cc(CNC(=O)[C@@H]2CCC[C@@H](NC(=O)C(C)(C)C)CN(C)C(=O)C2)no1 | –
CCC(O)c1cc2n(n1)CCN(Cc1nnc(-c3cccc(F)c3)o1)C2 (configuration not stated) | –
CS(=O)(=O)N1CCC2(CCC(=O)N(CC3CCCO3)C2)CC1 (configuration not stated) | –
Cc1cccc(-c2[nH]ncc2CN)c1 | –
COc1cccc(C(=O)Nc2ccccc2-c2nnc(-c3cccc(OC)c3)o2)c1 | –
Cc1ccc(Cc2c(C)nc3c(-c4ccccc4)c(C)[nH]n3c2=O)cc1 | –
N#Cc1cccc(C(=O)N2CCCCCCNC(=O)CC2c2ccccc2)c1 (configuration not stated) | –
COCC1CN(C(=O)Cc2c[nH]c3ccccc23)CC12CCOCC2 (configuration not stated) | –
CCCCCC(=O)Nc1nc2c(s1)C[C@@H]1[C@](C)(CO)[C@H](O)CC[C@@]1(C)[C@@H]2CC(=O)N[C@@H](CO)CC(C)C | –
COc1ccc(CN(C)Cc2ccncc2C)c(OCC(O)CN2CCCC2)c1 (configuration not stated) | 2.82µM
COC(=O)c1ccc2nc(C[C@@H]3C[C@@H](C(C)C)[C@H](CNC4CCN(C)CC4)C=C3C)[nH]c2c1 | 3.2µM
C[C@]1(CO)[C@H]2Cc3sc(NC(=O)c4cccs4)nc3[C@@H](CC(=O)NCc3cccnc3)[C@]2(C)CC[C@H]1O | –
O=C(NCc1ccco1)c1ccc(Cn2c(SCc3ccccc3)nc3cccnc32)cc1 | –
Cc1c(Cl)cccc1NC(=O)NCC1CCOCC1 | –
C=CCN1CC2(CCC1=O)CCN(C(=O)[C@@H](O)Cc1ccccc1)CC2 | –
O=C1CC(NS(=O)(=O)N2CCCC2)CN1Cc1ccc(F)cc1 (configuration not stated) | –
COc1nccc(N2CCC(CC(=O)N3CCCC3)CC2)n1 | –
COc1ccc(-c2cn3c(n2)sc2cc(C(=O)NCCCN4CCCCC4)ccc23)cc1 | 1.12µM
CCOc1ccc2c(c1)c(=O)c(S(=O)(=O)c1ccccc1)cn2CC(=O)Nc1ccccc1OC | 11µM
Cc1cccc(-n2nc(C)c(CCC(=O)N(C)C(C)C)c2Oc2ccc(F)cc2F)c1 | –
